# From the supplement of paper PMC10849652
# Of roughly 7,900 targets only a part is listed; those with a hit were picked by preference. About 0.6% of all pairs of compound and target were hits. Values without a mark were called inactive.
# Legend:
# Assay in all cases: log2 fold change, soluble protein after heating vs DMSO (PISA); higher = thermal stabilisation; K562 cells, 10 uM, 30 min; active = over 0.2 and 3.5 SD of the protein, either way, in both replicates (recomputed)
# bafetinib = compound: Cc1ccc(NC(=O)c2ccc(CN3CC[C@H](N(C)C)C3)c(C(F)(F)F)c2)cc1Nc1nccc(-c2cncnc2)n1 [bafetinib]
# Method in brief: (§1)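 Values are thermal stability changes relative to control samples and are taken from duplicates. They are stated as log2 fold changes. Before quantification by TMTpro 16plex LC-MS/MS with equalised channel sums, K562 cells at 2×10^6 cells/mL were treated with 10 μM compound for 30 min, heated in aliquots for 3 min across 48°C-58°C, pooled, extracted in PBS with 0.5% NP-40 at 4°C, and centrifuged at 21,000xg for 90 min to give the soluble supernatant.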
# [1] = compound: Cc1cccc(CC(=O)N2CCc3c2ccc(-c2cn(C)c4ncnc(N)c24)c3F)n1
# Method in brief: as §1
# nilotinib = compound: Cc1cn(-c2cc(NC(=O)c3ccc(C)c(Nc4nccc(-c5cccnc5)n4)c3)cc(C(F)(F)F)c2)cn1 [nilotinib]
# Method in brief: as §1
# [2] = compound: Cc1nc(Nc2n[nH]c3c2CN(C(=O)N[C@H](CN(C)C)c2ccccc2)C3(C)C)c2sccc2n1
# Method in brief: as §1
# dasatinib = compound: Cc1nc(Nc2ncc(C(=O)Nc3c(C)cccc3Cl)s2)cc(N2CCN(CCO)CC2)n1 [dasatinib]
# Method in brief: as §1
# [3] = compound: Cc1ncc(-c2ccnc(Nc3ccc(S(C)(=O)=O)cc3)n2)n1C(C)C
# Method in brief: as §1
# [4] = compound: Cn1cc(-c2ccc3c(c2)CCN3C(=O)Cc2cccc(C(F)(F)F)c2)c2c(N)ncnc21
# Method in brief: as §1
# [5] = compound: Cn1cc(-c2ccc3nnc(C(F)(F)c4ccc5ncccc5c4)n3n2)cn1
# Method in brief: as §1
# tipifarnib = compound: Cn1cncc1[C@@](N)(c1ccc(Cl)cc1)c1ccc2c(c1)c(-c1cccc(Cl)c1)cc(=O)n2C [tipifarnib]
# Method in brief: as §1
# mubritinib = compound: FC(F)(F)c1ccc(/C=C/c2nc(COc3ccc(CCCCn4ccnn4)cc3)co2)cc1 [mubritinib]
# Method in brief: as §1
# [6] = compound: NC(=O)Nc1cc(-c2cccc(F)c2)sc1C(=O)N[C@H]1CCCNC1
# Method in brief: as §1
# [7] = compound: NC(=O)c1cnc(N[C@@H]2CCCC[C@@H]2N)nc1Nc1cccc(-n2nccn2)c1
# Method in brief: as §1
# [8] = compound: NC1(c2ccc(-c3nc4ccn5c(=O)[nH]nc5c4cc3-c3ccccc3)cc2)CCC1
# Method in brief: as §1
# [9] = compound: NCC(=O)Nc1ccc(-n2nc(C(F)(F)F)cc2-c2ccc3c(ccc4ccccc43)c2)cc1
# Method in brief: as §1
# entinostat = compound: Nc1ccccc1NC(=O)c1ccc(CNC(=O)OCc2cccnc2)cc1 [entinostat]
# Method in brief: as §1
# vorinostat = compound: O=C(CCCCCCC(=O)Nc1ccccc1)NO [vorinostat]
# Method in brief: as §1
# citarinostat = compound: O=C(CCCCCCNC(=O)c1cnc(N(c2ccccc2)c2ccccc2Cl)nc1)NO [citarinostat]
# Method in brief: as §1
# silmitasertib = compound: O=C(O)c1ccc2c(c1)nc(Nc1cccc(Cl)c1)c1ccncc12 [silmitasertib]
# Method in brief: as §1
# [10] = compound: O=C1NC(=O)C(c2cnc3ccccn23)=C1c1cn2c3c(cc(F)cc13)CN(C(=O)N1CCCCC1)CC2
# Method in brief: as §1
# [11] = compound: c1cc(OCCN2CCCCC2)cc(-c2n[nH]c3ccc(-c4nnc[nH]4)cc23)c1
# Method in brief: as §1
# Chain of UniProt Q9NWZ3 (Q9NWZ3 whole entry, looked up): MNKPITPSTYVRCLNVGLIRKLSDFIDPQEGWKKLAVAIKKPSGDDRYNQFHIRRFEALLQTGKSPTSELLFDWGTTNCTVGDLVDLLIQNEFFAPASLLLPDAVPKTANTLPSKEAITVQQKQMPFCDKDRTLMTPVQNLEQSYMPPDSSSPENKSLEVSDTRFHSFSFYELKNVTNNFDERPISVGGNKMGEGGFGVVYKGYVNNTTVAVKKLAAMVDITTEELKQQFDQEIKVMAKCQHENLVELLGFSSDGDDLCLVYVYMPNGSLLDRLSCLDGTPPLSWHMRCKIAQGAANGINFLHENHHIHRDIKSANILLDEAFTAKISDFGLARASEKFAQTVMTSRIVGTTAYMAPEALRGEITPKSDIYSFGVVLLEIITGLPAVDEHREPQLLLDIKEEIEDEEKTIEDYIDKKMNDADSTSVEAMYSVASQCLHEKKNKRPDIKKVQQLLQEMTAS
# Chain of UniProt P27816 (P27816 whole entry, looked up): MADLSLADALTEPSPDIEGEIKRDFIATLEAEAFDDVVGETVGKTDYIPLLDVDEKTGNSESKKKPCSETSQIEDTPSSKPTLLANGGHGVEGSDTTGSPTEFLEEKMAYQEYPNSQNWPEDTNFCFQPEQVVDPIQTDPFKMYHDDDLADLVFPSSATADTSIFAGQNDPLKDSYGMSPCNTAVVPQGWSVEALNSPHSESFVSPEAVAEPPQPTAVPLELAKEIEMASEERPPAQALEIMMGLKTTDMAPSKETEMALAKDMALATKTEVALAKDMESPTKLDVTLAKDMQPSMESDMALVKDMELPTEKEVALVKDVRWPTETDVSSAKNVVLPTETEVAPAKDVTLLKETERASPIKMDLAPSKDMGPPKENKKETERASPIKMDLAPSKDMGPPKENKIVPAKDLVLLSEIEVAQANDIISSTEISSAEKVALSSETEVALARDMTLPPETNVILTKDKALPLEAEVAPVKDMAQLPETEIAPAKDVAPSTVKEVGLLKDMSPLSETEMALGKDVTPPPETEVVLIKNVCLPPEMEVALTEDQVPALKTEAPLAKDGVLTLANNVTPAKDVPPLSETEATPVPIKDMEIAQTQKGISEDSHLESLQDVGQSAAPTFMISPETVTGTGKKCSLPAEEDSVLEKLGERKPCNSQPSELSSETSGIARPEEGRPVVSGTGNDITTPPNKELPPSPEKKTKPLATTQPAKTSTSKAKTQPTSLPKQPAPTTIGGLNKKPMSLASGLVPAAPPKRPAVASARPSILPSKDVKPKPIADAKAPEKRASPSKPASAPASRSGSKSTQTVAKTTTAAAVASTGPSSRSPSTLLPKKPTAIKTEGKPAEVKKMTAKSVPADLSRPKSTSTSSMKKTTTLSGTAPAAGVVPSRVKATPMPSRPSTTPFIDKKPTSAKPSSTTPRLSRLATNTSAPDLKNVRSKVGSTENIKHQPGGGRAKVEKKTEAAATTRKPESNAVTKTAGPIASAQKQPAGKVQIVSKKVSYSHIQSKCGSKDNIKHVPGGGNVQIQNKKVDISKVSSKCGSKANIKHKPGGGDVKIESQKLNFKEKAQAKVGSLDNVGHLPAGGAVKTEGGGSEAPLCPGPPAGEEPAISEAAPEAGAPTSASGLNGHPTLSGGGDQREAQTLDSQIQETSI
# Chain of UniProt P07948 (P07948 whole entry, looked up): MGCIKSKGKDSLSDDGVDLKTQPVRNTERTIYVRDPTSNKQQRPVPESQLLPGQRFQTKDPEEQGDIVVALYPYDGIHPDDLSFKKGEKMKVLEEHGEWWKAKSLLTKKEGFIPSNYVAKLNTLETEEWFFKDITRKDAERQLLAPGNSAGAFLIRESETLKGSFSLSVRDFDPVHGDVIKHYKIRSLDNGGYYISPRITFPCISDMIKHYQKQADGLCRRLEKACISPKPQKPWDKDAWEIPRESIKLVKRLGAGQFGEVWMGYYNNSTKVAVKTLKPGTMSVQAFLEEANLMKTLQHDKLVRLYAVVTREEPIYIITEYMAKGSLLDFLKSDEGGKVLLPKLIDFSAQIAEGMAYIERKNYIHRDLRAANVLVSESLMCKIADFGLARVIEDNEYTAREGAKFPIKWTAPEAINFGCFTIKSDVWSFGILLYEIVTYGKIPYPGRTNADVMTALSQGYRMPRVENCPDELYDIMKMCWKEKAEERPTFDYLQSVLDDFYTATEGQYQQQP
# Chain of UniProt O95373 (O95373 whole entry, looked up): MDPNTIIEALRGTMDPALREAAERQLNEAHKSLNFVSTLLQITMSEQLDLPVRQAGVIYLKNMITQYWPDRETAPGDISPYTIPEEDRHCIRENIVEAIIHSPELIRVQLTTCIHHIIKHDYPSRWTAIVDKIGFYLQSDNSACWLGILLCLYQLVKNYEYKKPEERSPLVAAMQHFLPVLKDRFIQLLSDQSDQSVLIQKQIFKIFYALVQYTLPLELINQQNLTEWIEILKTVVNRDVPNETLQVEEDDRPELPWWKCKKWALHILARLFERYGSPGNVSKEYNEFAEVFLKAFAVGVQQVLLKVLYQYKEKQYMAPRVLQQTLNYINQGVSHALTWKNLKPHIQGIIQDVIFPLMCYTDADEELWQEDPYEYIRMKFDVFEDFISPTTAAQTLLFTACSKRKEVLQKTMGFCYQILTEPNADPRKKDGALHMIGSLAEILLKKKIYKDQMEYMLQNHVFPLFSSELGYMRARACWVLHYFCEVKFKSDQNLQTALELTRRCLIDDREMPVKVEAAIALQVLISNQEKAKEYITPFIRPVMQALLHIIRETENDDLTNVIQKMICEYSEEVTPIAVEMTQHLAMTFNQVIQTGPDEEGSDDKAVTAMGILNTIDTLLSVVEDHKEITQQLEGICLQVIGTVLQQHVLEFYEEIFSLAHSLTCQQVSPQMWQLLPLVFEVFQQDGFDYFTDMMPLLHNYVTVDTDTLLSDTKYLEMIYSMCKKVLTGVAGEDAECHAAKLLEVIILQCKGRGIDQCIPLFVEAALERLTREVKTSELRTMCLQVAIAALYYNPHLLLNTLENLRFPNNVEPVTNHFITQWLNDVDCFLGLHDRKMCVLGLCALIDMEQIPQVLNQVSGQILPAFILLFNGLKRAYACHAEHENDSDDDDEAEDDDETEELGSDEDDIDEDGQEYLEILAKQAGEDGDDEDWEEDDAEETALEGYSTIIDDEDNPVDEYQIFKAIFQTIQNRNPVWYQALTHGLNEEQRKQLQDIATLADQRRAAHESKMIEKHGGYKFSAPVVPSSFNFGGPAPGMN
# Chain of UniProt Q14739 (Q14739 whole entry, looked up): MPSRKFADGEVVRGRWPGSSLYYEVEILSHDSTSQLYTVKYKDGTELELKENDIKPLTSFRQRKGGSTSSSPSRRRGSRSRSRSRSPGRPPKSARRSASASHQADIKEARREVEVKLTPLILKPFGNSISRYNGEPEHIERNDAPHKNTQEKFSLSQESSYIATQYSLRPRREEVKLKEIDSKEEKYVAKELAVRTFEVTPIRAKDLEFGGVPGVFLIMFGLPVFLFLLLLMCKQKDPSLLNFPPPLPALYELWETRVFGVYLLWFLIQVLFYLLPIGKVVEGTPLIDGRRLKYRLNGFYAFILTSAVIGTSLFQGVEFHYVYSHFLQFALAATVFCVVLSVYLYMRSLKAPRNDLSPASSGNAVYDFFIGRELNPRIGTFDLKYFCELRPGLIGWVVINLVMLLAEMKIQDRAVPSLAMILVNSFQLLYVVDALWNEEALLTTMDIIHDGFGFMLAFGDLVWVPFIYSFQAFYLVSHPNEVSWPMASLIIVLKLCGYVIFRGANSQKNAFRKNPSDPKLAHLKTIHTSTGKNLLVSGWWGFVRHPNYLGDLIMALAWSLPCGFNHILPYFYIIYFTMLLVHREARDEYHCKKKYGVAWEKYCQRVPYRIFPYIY
# Chain of UniProt P53778 (P53778 whole entry, looked up): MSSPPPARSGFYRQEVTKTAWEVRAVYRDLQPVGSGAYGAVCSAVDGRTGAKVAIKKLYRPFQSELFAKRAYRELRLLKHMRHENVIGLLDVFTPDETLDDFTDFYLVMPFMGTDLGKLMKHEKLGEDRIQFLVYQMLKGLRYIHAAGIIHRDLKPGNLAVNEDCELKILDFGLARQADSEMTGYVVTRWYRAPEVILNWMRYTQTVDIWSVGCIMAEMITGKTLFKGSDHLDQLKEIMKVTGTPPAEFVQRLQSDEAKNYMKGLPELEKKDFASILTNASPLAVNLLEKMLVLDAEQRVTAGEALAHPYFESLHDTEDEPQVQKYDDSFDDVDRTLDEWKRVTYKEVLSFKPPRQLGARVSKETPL
# Chain of UniProt Q7L2J0 (Q7L2J0 whole entry, looked up): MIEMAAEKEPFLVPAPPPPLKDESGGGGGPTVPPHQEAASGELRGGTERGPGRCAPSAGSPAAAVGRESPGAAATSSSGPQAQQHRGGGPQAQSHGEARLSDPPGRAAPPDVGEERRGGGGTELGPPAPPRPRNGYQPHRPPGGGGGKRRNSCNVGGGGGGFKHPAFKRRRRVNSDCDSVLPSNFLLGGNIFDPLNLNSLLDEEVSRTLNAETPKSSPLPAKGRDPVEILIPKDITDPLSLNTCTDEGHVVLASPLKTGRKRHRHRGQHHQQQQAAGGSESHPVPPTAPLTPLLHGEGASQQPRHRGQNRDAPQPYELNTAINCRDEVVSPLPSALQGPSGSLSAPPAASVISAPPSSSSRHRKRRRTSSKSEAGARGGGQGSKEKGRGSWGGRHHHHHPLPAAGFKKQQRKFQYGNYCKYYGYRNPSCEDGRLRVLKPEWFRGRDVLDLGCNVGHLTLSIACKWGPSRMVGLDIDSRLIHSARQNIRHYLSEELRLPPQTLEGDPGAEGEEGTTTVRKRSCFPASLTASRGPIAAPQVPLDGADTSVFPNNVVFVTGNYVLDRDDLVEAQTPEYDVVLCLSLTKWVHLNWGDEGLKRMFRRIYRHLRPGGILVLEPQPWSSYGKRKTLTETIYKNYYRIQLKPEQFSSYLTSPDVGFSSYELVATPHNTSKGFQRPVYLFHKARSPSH
Target,log2 fold change (bafetinib),log2 fold change [1],log2 fold change (nilotinib),log2 fold change [2],log2 fold change (dasatinib),log2 fold change [3],log2 fold change [4],log2 fold change [5],log2 fold change (tipifarnib),log2 fold change (mubritinib),log2 fold change [6],log2 fold change [7],log2 fold change [8],log2 fold change [9],log2 fold change (entinostat),log2 fold change (vorinostat),log2 fold change (citarinostat),log2 fold change (silmitasertib),log2 fold change [10],log2 fold change [11]
MIA2 (UniProt Q96PC5),-0.068,-0.029,-0.002,-0.048,-0.051,-0.038,-0.058,0.041,0.029,-0.046,0.03,-0.03,0.06,-0.032,-0.009,0.009,0.059,0.083,-0.045,-0.058
MAP4 (UniProt P27816),0.008,0.005,0.008,0.008,0.049,-0.01,-0.033,-0.029,0,-0.007,0.039,0.002,0.04,0.025,-0.015,-0.013,-0.007,-0.018,0.003,-0.014
IRAK4 (UniProt Q9NWZ3),-0.047,0.236 (active),-0.089,-0.047,-0.143,-0.01,0.011,0.035,-0.116,-0.031,0.349 (active),-0.088,-0.281 (active),-0.008,0.053,0.05,0.002,0.027,-0.024,-0.019
KLHL18 (UniProt O94889),0.027,-0.252,0.005,-0.021,-0.187,0.025,0.061,-0.027,0.044,-0.017,0.132,-0.034,-0.145,-0.123,-0.045,0.137,0.123,-0.029,-0.014,-0.022
LEO1 (UniProt Q8WVC0),-0.003,0.008,-0.125,-0.045,0.049,-0.094,-0.026,0.023,-0.009,0.035,0.003,-0.06,-0.028,-0.11,0.005,0.088,0.009,0.068,-0.153,-0.055
JMJD6 isoform 3 (UniProt Q6NYC1),-0.067,0.06,-0.011,-0.254,-0.009,-0.098,-0.008,-0.047,0.036,-0.065,0.01,-0.057,-0.068,-0.019,0.039,0.048,0.064,0.081,-0.061,-0.014
MAPKAPK3 (UniProt Q16644),0.258,0,0.281,-0.03,0.002,-0.032,-0.005,0,-0.048,-0.04,0.147,-0.024,-0.125,-0.052,-0.068,-0.006,-0.012,0.18,-0.141,0.05
LIMD1 (UniProt Q9UGP4),-0.143,0.017,0.023,-0.085,0.001,-0.008,0.021,-0.015,-0.071,0.012,0.009,0.005,0.004,-0.029,-0.038,0.025,0.052,0.03,-0.06,0.01
MAPK12 (UniProt P53778),-0.037,0.008,-0.054,-0.254,-0.079,-0.035,0.34 (active),-0.077,-0.007,0.061,-0.076,-0.095,-0.09,0.014,0.012,0.08,0.046,-0.006,0.348 (active),0.018
MFGE8 (UniProt Q08431),0.024,0.002,0.168,0.008,0.049,-0.039,-0.057,-0.029,0.033,-0.096,-0.163,-0.058,0.049,0.125,-0.082,0.03,-0.036,0.117,0.007,-0.029
IPO7 (UniProt O95373),-0.018,0.035,-0.058,-0.044,-0.074,-0.091,-0.018,0.008,-0.126,0.079,0.024,-0.099,-0.145,-0.069,0.036,0.055,0.056,0.015,-0.004,-0.09
LYN (UniProt P07948),0.26,0.008,0.062,-0.414 (active),-0.419 (active),-0.043,-0.06,0.034,-0.005,-0.003,0.385 (active),0.048,-0.048,-0.016,-0.006,0.058,0.017,0.176,0.022,0.143
LBR (UniProt Q14739),0.113,0.101,-0.201,-0.007,-0.017,-0.018,0.041,0.012,-0.141,0.026,0.025,-0.008,0.004,-0.003,0.023,0.021,-0.021,-0.085,0.012,0.082
MEPCE (UniProt Q7L2J0),-0.12,0.065,0,-0.337 (active),-0.116,-0.123,0.023,0.061,0.029,-0.018,-0.085,-0.152,-0.127,-0.004,0.063,0.107,0.005,0.02,-0.019,0.026
MFN1 (UniProt Q8IWA4),-0.114,-0.034,-0.005,-0.05,-0.054,0.02,0.032,-0.019,0.123,-0.01,-0.072,-0.171,-0.01,-0.224,0.034,0.021,0.034,0.102,-0.009,0.02
MAPKAPK2 (UniProt P49137),0.125,0.017,0.145,0.045,-0.086,-0.011,-0.014,-0.022,-0.022,-0.009,0.12,0.035,-0.14,0.034,0.018,0.04,0.058,0.06,-0.128,-0.006
